Data as given in the supplement of paper PMC8728848.
The entries come from a sample that favours the strongest signals as a whole.

What was measured:
Experiment in all cases: glycan array binding signal (z-score within array); higher = stronger binding
Settings in all cases: glycan notation: IUPAC condensed, linker removed
[1] = biological target: Fuc(a1-2)Gal(b1-4)GlcNAc(b1-2)Man
Outline: (§1)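 Columns mapping to the same glycan were averaged after glycan names were converted to IUPAC-condensed notation. The data come from 3228 arrays in the Consortium for Functional Glycomics database, limited to those with an available protein sequence. Binding is reported as a within-array Z-score averaged across arrays of one protein sequence and across linkers.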

[2] = biological target: Fuc(a1-2)Gal(b1-4)GlcNAc(b1-2)Man(a1-3)[Fuc(a1-2)Gal(b1-4)GlcNAc(b1-2)Man(a1-6)]Man(b1-4)GlcNAc(b1-4)GlcNAc
Outline: as §1

[3] = biological target: Fuc(a1-2)[Gal(a1-3)]Gal(b1-4)GlcNAc(b1-3)GalNAc
Outline: as §1

[4] = biological target: Fuc(a1-2)[Gal(a1-3)]Gal(b1-4)GlcNAc(b1-6)GalNAc
Outline: as §1

[5] = biological target: Fuc(a1-2)[GalNAc(a1-3)]Gal(b1-4)GlcNAc(b1-2)Man(a1-3)[Fuc(a1-2)[GalNAc(a1-3)]Gal(b1-4)GlcNAc(b1-2)Man(a1-6)]Man(b1-4)GlcNAc(b1-4)GlcNAc
Outline: as §1

[6] = biological target: Fuc(a1-3)[Gal(b1-4)]GlcNAc(b1-6)[Gal(b1-3)GlcNAc(b1-3)]Gal(b1-4)Glc
Outline: as §1

[7] = biological target: Fuc(a1-3)[Gal(b1-4)]GlcNAc6S
Outline: as §1

[8] = biological target: Gal(a1-3)Gal(b1-3)GlcNAc(b1-6)GalNAc
Outline: as §1

[9] = biological target: Gal(a1-3)[Gal(a1-4)]Gal(b1-4)GlcNAc
Outline: as §1

Gal(b1-3)GalNAc = biological target: Gal(b1-3)GalNAc
Outline: as §1

[10] = biological target: Gal(b1-3)GlcNAc(b1-2)[Gal(b1-3)GlcNAc(b1-6)]Man(a1-6)[Gal(b1-3)GlcNAc(b1-2)Man(a1-3)]Man(b1-4)GlcNAc(b1-4)GlcNAc
Outline: as §1

[11] = biological target: Gal(b1-3)GlcNAc(b1-3)Gal(b1-4)Glc
Outline: as §1

[12] = biological target: Gal(b1-4)GlcNAc(b1-2)Man(a1-3)Man(b1-4)GlcNAc(b1-4)GlcNAc
Outline: as §1

[13] = biological target: Gal(b1-4)GlcNAc(b1-2)Man(a1-3)[GlcNAc(b1-4)][Gal(b1-4)GlcNAc(b1-2)Man(a1-6)]Man(b1-4)GlcNAc(b1-4)GlcNAc
Outline: as §1

[14] = biological target: Gal(b1-4)GlcNAc(b1-3)Gal(b1-4)GlcNAc(b1-3)Gal(b1-4)GlcNAc(b1-3)Gal(b1-4)GlcNAc(b1-2)Man(a1-3)[Gal(b1-4)GlcNAc(b1-3)Gal(b1-4)GlcNAc(b1-3)Gal(b1-4)GlcNAc(b1-3)Gal(b1-4)GlcNAc(b1-2)Man(a1-6)]Man(b1-4)GlcNAc(b1-4)GlcNAc
Outline: as §1

[15] = biological target: Gal(b1-4)GlcNAc(b1-3)Gal(b1-4)GlcNAc(b1-3)[Gal(b1-4)GlcNAc(b1-3)Gal(b1-4)GlcNAc(b1-6)]GalNAc
Outline: as §1

[16] = biological target: Gal3S(b1-4)[Fuc(a1-3)]Glc6S
Outline: as §1

[17] = biological target: GalNAc(b1-3)Gal(a1-6)Gal(b1-4)Glc
Outline: as §1

GalNAc3S(b1-4)GlcNAc = biological target: GalNAc3S(b1-4)GlcNAc
Outline: as §1

GlcA(b1-3)GlcNAc = biological target: GlcA(b1-3)GlcNAc
Outline: as §1

[18] = biological target: GlcNAc(a1-3)Gal(b1-4)GlcNAc
Outline: as §1

[19] = biological target: GlcNAc(a1-4)Gal(b1-4)GlcNAc(b1-3)Gal(b1-4)[Fuc(a1-3)]GlcNAc(b1-3)Gal(b1-4)[Fuc(a1-3)]GlcNAc
Outline: as §1

[20] = biological target: GlcNAc(b1-2)[GlcNAc(b1-4)]Man(a1-3)[GlcNAc(b1-4)][GlcNAc(b1-2)[GlcNAc(b1-6)]Man(a1-6)]Man(b1-4)GlcNAc(b1-4)[Fuc(a1-6)]GlcNAc
Outline: as §1

GlcNAc(b1-3)Fuc = biological target: GlcNAc(b1-3)Fuc
Outline: as §1

[21] = biological target: GlcNAc(b1-3)Gal(b1-3)GalNAc
Outline: as §1

[22] = biological target: GlcNAc(b1-3)Gal(b1-4)GlcNAc(b1-3)Gal(b1-4)GlcNAc(b1-3)GalNAc
Outline: as §1

GlcNAc(b1-4)GlcNAc = biological target: GlcNAc(b1-4)GlcNAc
Outline: as §1

[23] = biological target: GlcNAc6S(b1-3)Gal(b1-4)GlcNAc
Outline: as §1

Man(b1-4)GlcNAc = biological target: Man(b1-4)GlcNAc
Outline: as §1

[24] = biological target: Neu5Ac(a2-3)Gal(b1-3)GalNAc(b1-4)[Neu5Ac(a2-8)Neu5Ac(a2-3)]Gal(b1-4)Glc
Outline: as §1

[25] = biological target: Neu5Ac(a2-3)Gal(b1-3)[Neu5Ac(a2-6)]GlcNAc(b1-3)[Fuc(a1-3)[Gal(b1-4)]GlcNAc(b1-6)]Gal(b1-4)Glc
Outline: as §1

[26] = biological target: Neu5Ac(a2-3)Gal(b1-3)]Neu5Ac(a2-3)Gal(b1-4)]GlcNAc
Outline: as §1

[27] = biological target: Neu5Ac(a2-3)Gal(b1-4)[Fuc(a1-3)]GlcNAc(b1-3)Gal
Outline: as §1

[28] = biological target: Neu5Ac(a2-6)Gal(b1-4)GlcNAc(b1-2)Man(a1-6)[Gal(b1-4)GlcNAc(b1-2)Man(a1-3)]Man(b1-4)GlcNAc(b1-4)GlcNAc
Outline: as §1

[29] = biological target: Neu5Ac(a2-6)Gal(b1-4)GlcNAc(b1-2)Man(a1-6)[Man(a1-3)]Man(b1-4)GlcNAc(b1-4)GlcNAc
Outline: as §1

[30] = biological target: Neu5Ac(a2-6)Gal(b1-4)GlcNAc(b1-3)Gal(b1-4)GlcNAc(b1-3)Gal(b1-4)GlcNAc(b1-2)Man(a1-3)[Neu5Ac(a2-6)Gal(b1-4)GlcNAc(b1-3)Gal(b1-4)GlcNAc(b1-3)Gal(b1-4)GlcNAc(b1-2)Man(a1-6)]GalNAc
Outline: as §1

[31] = biological target: Neu5Ac(a2-8)Neu5Ac(a2-3)Gal(b1-4)Glc
Outline: as §1

[32] = biological target: Neu5Ac(a2-8)Neu5Ac(a2-3)Gal(b1-4)GlcNAc
Outline: as §1

[33] = biological target: Neu5Ac(a2-8)Neu5Ac(a2-8)Neu5Ac(a2-8)Neu5Ac(a2-3)[GalNAc(b1-4)]Gal(b1-4)Glc
Outline: as §1

B1: FGFR2-Fc (protein)
chain: MVNVTDAISSGDDEDDTDGAEDFVSENSNNKRAPYWTNTEKMEKRLHAVPAANTVKFRCPAGGNPMPTMRWLKNGKEFKQEHRIGGYKVRNQHWSLIMESVVPSDKGNYTCVVENEYGSINHTYHLDVVERSPHRPILQAGLPANASTVVGGDVEFVCKVYSDAQPHIQWIKHVEKNGSKYGPDGLPYLKVLKHSGINSSNAEVLALFNVTEADAGEYICKVSNYIGQANQSAWLTVLPKQQAPGREKEITASPDYLETRPLEQKLISEEDLAANDILDYKDDDDKV
glycan array binding signal (z-score) [1]: 0.252
glycan array binding signal (z-score) [2]: -0.068
glycan array binding signal (z-score) [3]: 0.523
glycan array binding signal (z-score) [4]: -0.635
glycan array binding signal (z-score) [5]: 0.034
glycan array binding signal (z-score) [6]: -0.327
glycan array binding signal (z-score) [7]: 1.73
glycan array binding signal (z-score) [8]: -0.722
glycan array binding signal (z-score) [9]: 0.989
glycan array binding signal (z-score) (Gal(b1-3)GalNAc): 0.236
glycan array binding signal (z-score) [10]: 0.991
glycan array binding signal (z-score) [11]: -0.488
glycan array binding signal (z-score) [12]: -0.054
glycan array binding signal (z-score) [13]: -0.552
glycan array binding signal (z-score) [14]: 1.4
glycan array binding signal (z-score) [15]: 0.9
glycan array binding signal (z-score) [16]: 1.35
glycan array binding signal (z-score) [17]: -0.126
glycan array binding signal (z-score) (GalNAc3S(b1-4)GlcNAc): -0.098
glycan array binding signal (z-score) (GlcA(b1-3)GlcNAc): -0.356
glycan array binding signal (z-score) [18]: 22.2
glycan array binding signal (z-score) [19]: 1.49
glycan array binding signal (z-score) [20]: 0.045
glycan array binding signal (z-score) (GlcNAc(b1-3)Fuc): 0.448
glycan array binding signal (z-score) [21]: -0.02
glycan array binding signal (z-score) [22]: 0.549
glycan array binding signal (z-score) (GlcNAc(b1-4)GlcNAc): -0.264
glycan array binding signal (z-score) [23]: 0.175
glycan array binding signal (z-score) (Man(b1-4)GlcNAc): 0.038
glycan array binding signal (z-score) [24]: -0.349
glycan array binding signal (z-score) [25]: 0.595
glycan array binding signal (z-score) [26]: -0.115
glycan array binding signal (z-score) [27]: 1.09
glycan array binding signal (z-score) [28]: 0.258
glycan array binding signal (z-score) [29]: -0.126
glycan array binding signal (z-score) [30]: 1.17
glycan array binding signal (z-score) [31]: -0.492
glycan array binding signal (z-score) [32]: -0.139
glycan array binding signal (z-score) [33]: 0.963
